Pf growth 96h – P. falciparum growth inhibition at 96 hour, primary screen for plastid delayed-death inhibitors; P. falciparum luciferase reporter growth, 96 h; Potency, µM (series often up to 28.7 µM), inactives show at the top dose activity change, negative = inhibition, actives largely listed as inhibitors; actives 6.9% (n = 320,000); AID 504834; note: potency is the fitted concentration of half-maximal effect; % is set by controls: 0 for no effect and ±100 for the full control effect
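Plates of compound plus infected erythrocytes (2% hematocrit, 0.05% parasitemia final) incubate 96 hours, 37 C, 5% CO2. Detection reagent added; reduced luminescence from the parasites' luciferase reporter flags inhibition.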
Cycloheximide cs – affects cycloheximide protein synthesis inhibition readout, counter-screen | cell reporter, cycloheximide protein synthesis inhibition counterscreen | max response, % | actives 12% (n = 300,000); in the data active = max response mostly above about 13%, no sharp cut-off; inactive = mostly below about 14%; note: read at 38.3 µM for the half of the compounds with a filed dose; 0% is about no effect
LmPK inhibitor – blocks Leishmania mexicana pyruvate kinase activity. Q27686. purified LmPK, Kinase-Glo ATP luminescence, 1 h. Potency, µM (top dose mostly 57.5 µM), inactives show at the highest dose activity change, negative = inhibition, actives largely listed as inhibitors. actives 0.37% (n = 290,000). AID 1721; note: potency is the fitted concentration of half-maximal effect; % is set by controls: 0 for no effect and ±100 for the full control effect
Target sequence (Q27686 whole entry, looked up): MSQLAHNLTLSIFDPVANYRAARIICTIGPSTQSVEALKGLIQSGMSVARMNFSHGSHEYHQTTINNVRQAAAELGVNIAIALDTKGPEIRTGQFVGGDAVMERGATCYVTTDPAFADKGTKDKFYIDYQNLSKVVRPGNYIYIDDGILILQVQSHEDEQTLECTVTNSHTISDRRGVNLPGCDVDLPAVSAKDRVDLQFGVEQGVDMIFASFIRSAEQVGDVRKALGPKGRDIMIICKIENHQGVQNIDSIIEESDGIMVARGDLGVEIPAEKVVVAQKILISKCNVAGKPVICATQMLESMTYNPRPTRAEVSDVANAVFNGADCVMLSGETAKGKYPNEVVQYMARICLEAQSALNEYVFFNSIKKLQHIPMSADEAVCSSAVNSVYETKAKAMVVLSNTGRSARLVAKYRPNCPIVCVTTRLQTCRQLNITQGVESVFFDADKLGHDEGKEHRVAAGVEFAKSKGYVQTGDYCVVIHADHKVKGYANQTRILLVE
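Kinase-Glo luminescence read after 1 h RT reaction of 0.1 nM LmPK with 0.5 mM PEP and 0.1 mM ADP. Activity scaled between uninhibited and enzyme-free controls.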
Shiga inhibitor – Shiga toxin inhibition; Vero cells, Shiga toxin protein synthesis inhibition reporter; inhibition, % at 38.7 µM; actives 9.2% (n = 290,000); in the data active = inhibition mostly above about 28%, no sharp cut-off; inactive = mostly below about 43%; note: 0% is about no effect
Pf growth 48h – P. falciparum growth inhibition at 48 hours (one generation); P. falciparum luciferase growth in erythrocytes, 48 h; Potency, µM (highest dose often 28.7 µM), for inactives: at the top dose activity change, negative = inhibition, actives largely listed as inhibitors; actives 5.9% (n = 310,000); note: potency is the fitted concentration of half-maximal effect; % is set by controls: 0 for no effect and ±100 for the full control effect
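Luciferase-expressing P. falciparum in infected erythrocytes (2% hematocrit, 0.1% parasitemia final) in RPMI 1640/0.5% Albumax were exposed to compound for 48 hours at 37 C, 5% CO2; growth read as luminescence.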
* = called active by the depositor; ? = inconclusive; / = no result given; [ ] = dose if it differs, or a comment. A selection: hits, their analogues and other compounds. The true share with any hit is near 22%. Unless noted, calls come from the whole dose curve; as a rule, active = well fitted inhibition curve with a large enough effect; inconclusive = small, poorly fitted or top-dose-only effect, or another doubt; inactive = no such curve, though single readings can be large or run the other way.

SMILES	Pf growth 96h	Cycloheximide cs	LmPK inhibitor	Shiga inhibitor	Pf growth 48h
Cc1ccc(-c2cc(C(=O)OCC(=O)NC3CC3)c3ccccc3n2)cc1	39%	/	/	/	77%
COc1ccc(-c2oc3ccc(-c4cc(OC)c(OC)c(OC)c4)cc3c2-c2ccc(OC)nc2)cc1	3.3µM*	-1	-3%	-2	?
CCC(NC(=O)NC1=NCCS1)(C(F)(F)F)C(F)(F)F	0.21µM*	-1	-10%	-26	7%
Cc1oc(=O)oc1CN1CCN(c2cc3c(cc2F)c(=O)c(C(=O)O)c2n3C(C)S2)CC1 (centres undefined)	1.7µM*	/	/	/	2.4µM*
COc1ccccc1N(CC(=O)Nc1ccccc1C(=O)NCC(C)C)S(C)(=O)=O	/	5	-1%	-19	8.3µM*
O=S1(=O)C=C(Sc2nc3ccccc3s2)c2ccccc21	/	77*	-7%	76*	8.3µM*
COc1ccccc1-n1c(C)cc(/C=C2/C(=N)N3C(=NC2=O)SN=C3S(C)(=O)=O)c1C	?	24*	-3%[11.5 µM]	116*	?
O=C(Nc1nc(-c2ccccc2)cs1)c1ccccc1NS(=O)(=O)c1ccc(F)cc1	3.7µM*	1	3%	27	13µM*
CCc1ccc(-c2ccc3nnc(SCC(N)=O)n3n2)cc1	3%	-1	-3%	9	25%
COc1cccc(-c2cn(C[C@H]3CC[C@@H]([C@@H]4CC[C@H](Cn5cc(-c6cccc(OC)c6)nn5)O4)O3)nn2)c1	7.4µM*	6	6%	-6	?
Cc1nn(Cc2ccccc2)c(Cl)c1/C=N/NC(=O)CNc1cccc(C(F)(F)F)c1	12µM*	-1	3%	-7	?
CCOCCOC(=O)c1[nH]c2c(c1C)C(=O)CC(c1ccc(OC)c(OC)c1)C2 (centres undefined)	1.5µM*	-3	2%	-19	?
CCCN1CCN(S(=O)(=O)c2ccc(-c3cc(C)no3)s2)CC1	?	-2	3%	-2	-1%
O=C(Nc1sc2c(c1C(=O)O)CCC2)c1ccco1	18%	6	-9%	32	/
Cc1cc(C(=O)NCC(=O)OC(C)C(=O)N2CCOCC2)ccc1[N+](=O)[O-] (centres undefined)	7.4µM*	/	/	/	?
Clc1ccc(-n2ncc3c(NCc4cccs4)ncnc32)cc1	?	-5	6%	-5	?
CCc1sc(C(=O)Nc2ncccc2C)cc1C	-15%	41*	-4%	55	45%
CO/N=C(\C(=O)N[C@@H]1C(=O)N2C(C(=O)[O-])=C(C[N+]3(C)CCCC3)CS[C@@H]12)c1csc(N)n1	-4%	/	/	/	-3%
CCOC(=O)c1cc(-c2cccc([N+](=O)[O-])c2)n[nH]1	50%	14	-1%	2	54%
COc1ccc(-n2c(C)cc(C(=O)CCl)c2C)cc1	?	11	-7%	-6	-12%
O=C(c1cc(F)ccc1F)C1CCCN(C(=O)c2ccc3nccnc3c2)C1 (centres undefined)	32%	22*	1%	31*	-32%
O=C1CC(=O)Nc2cc(S(=O)(=O)Nc3cccc(C(F)(F)F)c3)ccc2N1	12%	1	3%	-4	-3%
O=C(C1=C[C@@H](c2ccc3c(c2)OCO3)C[C@@H](OCCCCO)O1)N1CCOCC1	?	1	6%	3	?
COc1ccc(OC)c(NC(=O)CSc2ccc3nnc(-c4cccnc4)n3n2)c1	12µM*	8	1%	13	?
CCOCCn1c(CN(Cc2ccccc2)Cc2ccccc2)nc2c1c(=O)[nH]c(=O)n2C	17%	-3	2%	-5	?
SMILES	Pf growth 96h	Cycloheximide cs	LmPK inhibitor	Shiga inhibitor	Pf growth 48h
COc1ccc(Nc2ncccc2C(=O)Nc2ccccc2)cc1	33%	7	7%	-3	-62%
COc1ccc(N2C(=O)C3CCCN3C2c2ccc(Cl)cc2)cc1 (centres undefined)	9.3µM*	-4	6%	-14	/
CN(C)S(=O)(=O)c1ccc(NC(=O)c2cc(-c3cccs3)nc3ccccc23)cc1	?	-6	2%	-2	?
Cc1nc2ccc(S(=O)(=O)NCC(=O)N(C)Cc3ccccc3)cc2s1	16%	20	-3%	10	?
CN(C)C1=NCCN1CCC1CCCC1	-18%	-1	-6%	-5	-8%
O=C(CN1C(=O)CCS(=O)(=O)c2ccccc21)NCc1ccc2c(c1)OCO2	-20%	1	-1%	-7	-10%
Cc1cccc2sc(NC(=O)C3CCN(C(=O)c4ccco4)CC3)nc12	15µM*	38*	4%	40	-20%
O=C(COC(=O)C1COc2ccccc2O1)NC(=O)Nc1ccc2c(c1)OCCO2 (centres undefined)	51%	15*	2%	35	47%
CCOC(=O)Cc1nc(-c2cccc(C(F)(F)F)c2)no1	-21%	8	0%	4	?
CC1(C)CC(=NNC(=O)c2n[nH]c3c2CCC3)CC(C)(C)N1	?	-3	-1%	-12	16%
N#CC(c1ccccc1)c1ccc2c(C(F)(F)F)cc(C(F)(F)F)nc2n1 (centres undefined)	12µM*	-2	0%	-8	/
COc1ccc(C=O)cc1	5%	/	/	/	28%
COc1cccc(OC)c1CC1SC(=O)NC1=O (centres undefined)	4%	11	-4%	15	6%
CCOC(=O)c1sc(NC(=O)CN2C(=O)NC3(CC(C)CC(C)(C)C3)C2=O)cc1C (centres undefined)	3.7µM*	/	/	/	2.6µM*
COc1ccc(S(=O)(=O)N2CCOCC2)cc1NC(=O)CSc1n[nH]c(C(C)C)n1	-10%	-1	0%	4	?
COc1ccc(S(=O)(=O)N2CCC(C(=O)Oc3ccc(C)cc3)CC2)cc1OC	12%	/	/	/	4%
CC(=O)/C=N/Nc1ccccc1	67%	2	0%	-3	-18%
CO/N=C\CC(=O)Nc1ccc(Cl)cc1Cl	56%	21*	1%	46	25%
CS(=O)(=O)N1CCN(c2ccccc2NC(=O)c2ccc(-c3ccc(Cl)cc3Cl)o2)CC1	/	10	-2%	14	12µM*
COc1ccccc1C(=O)Nc1ccc(S(=O)(=O)N2CCCCC2c2cccnc2)cc1 (centres undefined)	3.3µM*	9	5%	-7	?
CCOc1ccc(S(=O)(=O)N2CCCC(C(=O)N3CCOCC3)C2)cc1C (centres undefined)	26%	-1	1%	-6	-7%
CC(C)C(c1nnnn1Cc1ccc(F)cc1)N1CCN(C2CCCCC2)CC1 (centres undefined)	-16%[5.75 µM]	-2	-3%	-8	?
COc1cc([N+](=O)[O-])ccc1NC(=O)C1C2C=CC(C2)C1C(=O)O (centres undefined)	12µM*	-2	-1%	/	?
CCC(=O)O[C@@H](OP(=O)(CCCCc1ccccc1)CC(=O)N1C[C@H](C2CCCCC2)C[C@H]1C(=O)O)C(C)C (some centres undefined)	5.4µM*	/	/	/	-10%
COc1ccc2oc(=O)c(C(=O)N3CCN(c4ccccc4C)CC3)cc2c1	/	66*	4%	132*	4%
CN(C)c1ccc(/C=C(/NC(=O)c2ccccc2)C(=O)N/N=C/c2ccc([N+](=O)[O-])c(O)c2)cc1	5.2µM*	52*	3%	47*	13µM*
CCOc1ccccc1NC(=O)C(=O)N/N=C/c1ccc([N+](=O)[O-])cc1	54%	-1	1%	4	5%
COc1ccccc1N1CCN(C(=O)C(C)N(c2ccc(C)c(C)c2)S(C)(=O)=O)CC1 (centres undefined)	12µM*	-4	0%	-4	?
O=C(CSc1nnc(CNC(=O)c2ccco2)o1)Nc1ccccc1F	-10%	-2	-10%	-5	10%

Source: PubChem BioAssay
